Compound activity (PubChem)
The list is not random: actives were taken first. Their share in the collection is about 27%.
sEH inh: inhibitors of human soluble epoxide hydrolase. P34913. recombinant human sEH enzymatic activity assay. AID 707. inhibition, % at 2 µM. 91,000 compounds, 0.34% hits; in the data active = inhibition above about 80%
CYP2C19 activ: activators of human cytochrome P450 2C19. P33261. recombinant CYP2C19, luciferin-H EGE luminescence; hits give high values; 0 = fully inhibited enzyme, 1 = untreated enzyme. activation factor at 5 µM. 96,000 tested, under 10 active;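 active = activation factor of at least 2 at 5 µM in the primary screen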;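 note: 0 = wells with 2.5 mM tranylcypromine and 1 = vehicle-only wells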
CYP2C19 inh: human CYP2C19 inhibition; CYP2C19 Supersomes, luciferin-H EGE luminescence, 30 min; inhibition, % at 5 µM; P33261; AID 778; 96,000 compounds, 21% hits;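 active = CYP2C19 inhibition above a set limit at 5 µM in the primary screen, cut at about 50% in these data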;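 note: plate controls were negative control wells for no effect and 2.5 mM tranylcypromine positive control for full effect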
sEH activator: soluble epoxide hydrolase (human) activation; P34913; AID 717; purified human sEH enzymatic activity, activator screen; 91,000 compounds, 0.04% hits; activation, % at 2 µM; in the data active = activation above about 37%
CYP2C9 inh: human CYP2C9 inhibition; CYP2C9 Supersomes, luciferin-H conversion, luminescence; inhibition, % at 5 µM; 96,000 compounds, 20% hits;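 active = blocking of liver enzyme CYP2C9 beyond about 50% at 5 µM, limit read from the data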
CYP2C9 act: CYP2C9 (human) activation; recombinant CYP2C9, luciferin-H conversion, luminescence; hits give high values; factor 1 = untreated enzyme, 0 = blocked; activation factor at 5 µM; 96,000 compounds, 1.4% hits;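 active = activation factor of 2 or more for CYP2C9 at a 5 µM dose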;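 note: 0 = sulfaphenazole-blocked wells and 1 = vehicle-only wells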
* = called active by the depositor; . = not tested or not shown.

SMILES	sEH inh	CYP2C19 activ	CYP2C19 inh	sEH activator	CYP2C9 inh	CYP2C9 act
Cc1cccc(C)c1OC(=O)CSc1nnc(-c2ccccc2O)o1	1.4	0.2	75.4*	-3.2	67.3*	0.3
CCn1c(N2CCN(C(=O)Nc3ccc(F)cc3)CC2)nc2ccccc21	-5.1	0.7	26.5	5.0	-35.8	1.4
COc1cc(NC(=O)CCn2c(=O)[nH]c3ccsc3c2=O)cc(OC)c1	7.3	.	.	-5.9	.	.
CC(C)C(NS(=O)(=O)c1ccc2c(c1)oc(=O)n2C)C(=O)N1CCN(Cc2ccccc2)CC1 (stereo unspecified)	13.3	0.8	19.7	-15.6	12.7	0.9
Cc1cc(NC(=O)CSc2nnc(-c3ccncc3)n2N)ccc1Br	-11.7	0.5	47.8	9.6	87.3*	0.1
O=C(Oc1cccc([N+](=O)[O-])c1)c1cc(-c2ccccc2)nc2ccccc12	4.3	1	1.9	-5.5	17.9	0.8
CCOC(=O)N1CCN(C(=O)CSc2nnc(-c3ccccc3OC)o2)CC1	1.4	0.7	26.3	0.0	-123.8	2.2*
CCCCN(CCCC)c1cc(C)nc(-c2ccccc2O)n1	5.8	1	4.9	-8.4	23.7	0.8
Cc1nc(NCCCn2ccnc2)c2ccccc2n1	.	0.7	32.4	.	41.2	0.6
CCOC(=O)c1cc(-c2ccc(/C=C3/C(=O)NC(=O)C(C#N)=C3C)o2)ccc1Cl	4.4	0.8	19.1	-4.2	71.2*	0.3
Cc1cc(NC(=O)CSc2nc(CCC3CCCC3)nc3ccccc23)no1	12.4	0.1	87.4*	-10.0	90.3*	0.1
COc1cc(NC(=O)c2ccc3c(c2)OCO3)ccc1NC(=O)c1ccco1	3.4	.	.	-2.0	.	.
CCCS(=O)(=O)c1snnc1C	1.9	1.1	-10.0	-4.7	7.6	0.9
CC(C)NC(=S)N/N=C1\CCCCC1C1CCCCC1 (stereo unspecified)	3.2	0.4	62.9*	-1.9	80.5*	0.2
CCN(CC)S(=O)(=O)c1ccc2c(c1)nc(SCC(N)=O)n2-c1ccc(OC)cc1	-5.4	0.7	30.2	8.5	49.2	0.5
NS(=O)(=O)c1ccc(NS(=O)(=O)c2cccs2)cc1	-1.5	0.9	8.0	4.2	21.8	0.8
CC1CCN(c2nc3ccc(C(=O)N4CCN(Cc5ccc6c(c5)OCO6)CC4)cc3s2)CC1	4.6	0.1	94.1*	-6.0	90.0*	0.1
Cc1ccccc1C(=O)c1cccn1CC(=O)NCc1ccc2c(c1)OCO2	5.8	0.4	61.7*	-2.8	73.7*	0.3
COc1ccc(CNc2nc3ccccc3n2CCN2CCCCC2)c(OC)c1	10.2	0.9	10.5	-7.5	7.6	0.9
CCOc1ccccc1NC(=O)c1ccccc1N(C)S(C)(=O)=O	2.6	0.7	27.5	-2.5	-11.1	1.1
CCOC(=O)c1nn(-c2ccc(C)cc2)cc1C(=O)c1ccccc1	-11.0	0.3	66.0*	10.8	42.7	0.6
CCn1nnnc1NCc1cccn1C	.	0.7	25.5	.	75.9*	0.2
Cc1cc(N2CCN(C(=O)c3ccco3)CC2)n2nc(-c3cccc(F)c3)cc2n1	-7.4	0.2	83.4*	6.3	87.5*	0.1
Cc1cccc(C(=O)O/N=C2/CC3CCC2(C)C3(C)C)c1 (stereo unspecified)	-6.4	.	.	6.1	.	.
c1ccc(-n2nnnc2SCCCSc2nc3ccccc3s2)cc1	-4.8	0.5	47.3	4.4	35.4	0.6
SMILES	sEH inh	CYP2C19 activ	CYP2C19 inh	sEH activator	CYP2C9 inh	CYP2C9 act
CC(OC(=O)CN(C)S(=O)(=O)c1ccc(Cl)cc1)C(=O)Nc1ccc(N2CCOCC2)cc1 (stereo unspecified)	.	0.9	8.6	.	-7.1	1.1
CCOC(=O)c1ccc(NC(=O)CSc2nnc(-c3ccncc3)n2C)cc1	2.5	0.3	69.4*	0.5	72.8*	0.3
CCOCCCn1c(SCC(=O)NC(C)(C)C)nc2ccccc2c1=O	13.8	0.9	8.0	-12.6	10.9	0.9
Cc1ccc(CSCCNC(=O)c2ccc(Cl)c(S(=O)(=O)N3CCOCC3)c2)cc1	73.8	0.4	61.6*	-73.3	81.0*	0.2
Cc1nnc(SCCn2c(N3CCC(C)CC3)nc3c2c(=O)[nH]c(=O)n3C)s1	-14.5	0.9	11.1	8.5	40.1	0.6
CN(C)S(=O)(=O)c1ccc(C(=O)Nc2ccc(OCC(=O)N3CCOCC3)cc2)cc1	25.8	1.1	-10.9	-26.7	-10.1	1.1
CCOc1ccc2ccccc2c1C(=O)N1CCN(c2ccccc2)CC1	0.2	0.1	93.0*	-0.3	88.4*	0.1
